The text below walks through data of PubChem BioAssay AID652264 (National Center for Advancing Translational Sciences (NCATS), 2013).

SMILES strings stand for the structures. Active and inactive are the calls of the source.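 The calls were made as follows: active = compounds blocking cell cycle progression with a potency of 5000 nM or lower; inconclusive = potency above 5000 nM but under 10000 nM; inactive = the rest.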

The assay in a line: qHTS for Inhibitors of Ubiquitin-specific Protease USP2a Using CHOP2 as the Reporter: Cell Cycle. As to conditions: HCT116 cell cycle arrest, propidium iodide DNA content, 16 h. The text has this: Homeostasis of cellular proteins is maintained through a combination of synthesis and degradation. The pathway that accounts for the majority of protein degradation is the ubiquitin-proteasomal pathway. Ubiquitin (Ub) is highly conserved in all cells and the generation of a multi-Ub chain typically targets proteins for degradation by the proteasome. However, ubiquitination is highly reversible and dynamic. Deubiquitination, the reverse process, is catalyzed through the action of enzymes referred to as isopeptidases or deubiquitinating enzymes (DUBs). This group of enzymes is collectively responsible for maintaining adequate pools of free ubiquitin and regulating the ubiquitination status of cellular proteins. The class of DUBs referred to as the ubiquitin-specific proteases (USP) family functions endoproteolytically to cleave Ub chains from a wide range of protein substrates. […] Cells in G2 have twice the fluorescence as cells in G1, and the Acumen allows the cells to be binned by their individual fluorescence properties. Therefore, in the presence of an active USP2 inhibitor the fluorescence of a cell would be lower since it would not progress from G1 to S and then G2. […]
HCT116 cells at 600 cells/well were plated in 96-well plates and allowed to adhere overnight (37C, […]). […] Intensity of the DNA stain per cell was quantified using the Acumen plate reader. […]
(In general: qHTS replaces the single test concentration by a dilution series.)
`Cc1ccc(S(=O)(=O)Nc2cc(C(F)(F)F)ccc2C(=O)Nc2nc(-c3ccccc3)cs2)cc1`: the Potency was 2 µM (active).
